High-throughput results: PubChem, National Center for Advancing Translational Sciences (NCATS)
Only some compounds are listed: those with a hit (about 5.7% of all), similar ones and a draw of the others.
ATXN viability: reduces viability in counter-screen for ATXN expression inhibitors | AID 651635 | S2 cells (HEK-293 line with an ATXN2-luciferase reporter) viability, CellTiter-Fluor protease fluorescence, 24 h | Potency, µM (highest dose often 56.7 µM), hits mostly cytotoxic | hit rate 0.49% among 400,000; further: potency means the concentration at half of the fitted maximal effect; nearly all actives have a fitted effect of over 40% in size
ATXN2 expr inh: ATXN2 expression inhibition; HEK-293 ATXN2-luciferase reporter, luminescence, 24 h; Potency, µM (highest dose often 57 µM), inactives show at the top dose activity change, negative = inhibition, most hits filed as inhibitors; hit rate 0.72% among 360,000; further: potency means the concentration at half of the fitted maximal effect; on the % scale 0 is the no-effect control and ±100 the full control effect; nearly all actives have a fitted effect of over 55% in size
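qHTS (up to 57 uM final) was run with 24 h compound exposure of reporter cells at 37 °C. Each well was multiplexed: SteadyGlo luminescence measured ATXN2-luciferase expression after a fluorogenic Gly-Phe-AFC viability readout (25 uM final).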
IL1B secr inh: blocks inflammasome-driven IL-1 beta release. hit rate 4.7% among 360,000. activity change, % at 57.5 µM. THP-1 LPS/ATP IL-1B secretion, AlphaLISA, 16 h; hits give low values; in the data active means activity change below about -50%; inconclusive means mostly about -30% to -49%; further: on the % scale 0 is the no-effect control and ±100 the full control effect
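THP-1 cells pretreated 1 hr with compounds (up to 57.5 uM final), then stimulated with LPS (250 ng/mL final) plus ATP (1.25 mM final); secreted IL-1B measured by AlphaLISA after 16 hr, decreased signal indicating inhibition.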
TGFb SMAD3 inh: inhibitors of TGF-b signaling. HepG2 CAGA-GFP TGF-b/SMAD3 reporter, GFP fluorescence, 18 h; TGF-beta stimulated, 500 pg/mL final. hit rate 1.2% among 410,000. AID 588855. Potency, µM (titrated, usually from 46.1 µM), inactives show top-dose activity, negative = inhibition, usual class: inhibitors; further: potency means the concentration at half of the fitted maximal effect; on the % scale 0 is the no-effect control and ±100 the full control effect; nearly all actives have a fitted effect of over 65% in size
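Cell-based qHTS in HEPG2 carrying a CAGA-GFP Smad reporter; compounds added before 500 pg/mL final TGF-beta, 18 h incubation at 37 degrees C, GFP fluorescence quantified per cell by imaging cytometry.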
HepG2 viability: HepG2 cytotoxicity, counter-screen for TGF-b inhibitors. hit rate 0.76% among 410,000. Potency, µM (series often up to 46.1 µM), for the others: at the top dose activity change, negative = cytotoxicity, actives largely listed as cytotoxic. HepG2 CAGA-GFP viability, ATP luminescence, 18 h; further: potency means the concentration at half of the fitted maximal effect
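HepG2 CAGA-GFP cells (1000/well, DMEM with 1% FBS) received compound, then TGF-beta at 500 pg/mL final, and were incubated 18 hours at 37 degrees C. Viability was read by CellTiter-Glo luminescence. Media-only wells were set as complete cell-killing and DMSO as no toxicity.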
An asterisk follows results filed as active; i = inactive; ? = inconclusive; / = no result given; [ ] = dose if it differs, or a comment. Unless noted, the call rests on the fitted dose curve; in most records, active means well fitted curve in the direction sought with a large enough effect; inconclusive means small, poorly fitted or top-dose-only effect, or another doubt; inactive means no such curve, though single readings can be large; an effect the other way counts as inactive or inconclusive.

SMILES	ATXN viability	ATXN2 expr inh	IL1B secr inh	TGFb SMAD3 inh	HepG2 viability
CCOC(=O)c1[nH]c(C)c(CCC(=O)NCc2ccc(N(C)C)cc2)c1C	i	3%	/	2%	10%
Cc1cc(F)ccc1S(=O)(=O)NCC(c1ccco1)S(=O)(=O)c1cccs1 (stereo not drawn)	/	/	/	?	-4%
COc1cccc(NC(=O)C(Cc2ccccc2)n2cccc2)c1 (stereo not drawn)	i	2%	-73*	?	-6%
O=C(c1cccc(C(F)(F)F)c1)C1CCCN(Cc2cccn2-c2ncccn2)C1 (stereo not drawn)	i	?	-68*	?	-40%
COc1ccc(C(C(=O)NC2CCCC2)N(C(=O)c2snc(C(N)=O)c2N)C2CCCC2)cc1OC (stereo not drawn)	i	-3%	-11	17%	15%
CC(C)CC(=O)N1CCN(Cc2ccc(Cl)cc2)CC1	i	-16%	-18	-15%	2%
Cc1c(C)c(C)c(/C=C/c2ccnc3ccccc23)c(C)c1C	/	/	/	-15%	-39%
Cc1ccc(S(=O)(=O)c2cc3c(=O)n4ccccc4nc3n(CCCN3CCOCC3)c2=N)cc1C	i	-4%	-72*	-9%	-44%
Cn1c(OCc2cccnc2)nc2c1c(=O)n(Cc1ccc(Br)cc1)c(=O)n2C	i	-31%	-53*	-4%	-19%
O=C(NCCCN1CCOCC1)c1cc(-c2cccc(Br)c2)nc2ccccc12	i	-18%	-64*	0%	-4%
Cc1nc(Nc2cccc(Cl)c2)c2oc3ccccc3c2n1	/	-17%	-72*	?	-35%
CCN(CCCNC(=O)CSc1cc(=O)n(C)c2cc(Cl)ccc12)c1ccccc1	i	0%	/	?	-28%
CCOC(=O)C1CCCN(c2c(C(=O)c3ccccc3)cnc3ccc(OC)cc23)C1 (stereo not drawn)	i	-11%	15	-23%	-24%
COc1ccc(-c2cc(C3CCN(Cc4cccc(C(F)(F)F)c4)CC3)[nH]n2)cc1	i	?	-100*	?	13µM*
N#CC(c1ccncc1)(c1ncc(C(F)(F)F)cc1Cl)N1CCOCC1 (stereo not drawn)	i	-8%	-77*	-10%	-21%
Cc1cc(NC2=CC(=O)C(=O)c3ccccc32)no1	?	-36%	-101*	?	-91%
CCOC(=O)c1c(-c2ccc(OC)cc2)csc1NC(=O)CCN1CCOCC1	i	-23%	-10	-3%	-11%
CC1(C)Cc2c(sc(NC(=O)c3ccc(C(=O)c4ccccc4)cc3)c2C(N)=O)C(C)(C)N1	?	25µM*	-102*	?	18µM*
CCc1ccc(NC(=O)NCC2CCN(Cc3cccc(Cl)c3)CC2)cc1	?	/	-17	-1%	-26%
NC1=NC(=Nc2ccc(Br)cc2)c2ccccc21	i	-10%[11.3 µM]	-101*	?	-4%
Cc1nc2ccccn2c1-c1csc(Nc2ccc(C(=O)O)cc2)n1	i	2%	95	0%	3%
COc1cc(N2CCC(N3CCN(C)CC3)CC2)ccc1Nc1ncnc(Nc2ccccc2S(=O)(=O)C(C)C)n1	/	27µM*	/	/	/
CCCCN(CCCNc1ncnc2nc[nH]c12)c1ccccc1	?	?	21	?	3.2µM*
CCc1ccc(CNCc2c(C(=O)O)n(Cc3cccc(F)c3)c3cc(OC)ccc23)cc1	32µM*	?	/	?	-101%
CCN(C(=O)Cn1cnc2onc(-c3ccc(F)cc3)c2c1=O)c1cc(C)ccc1C	i	-3%	/	26%	1%
SMILES	ATXN viability	ATXN2 expr inh	IL1B secr inh	TGFb SMAD3 inh	HepG2 viability
CC(=O)NC(=S)Nc1ccc(S(=O)(=O)N2CCOCC2)cc1	i	-22%	-2	5%	-17%
CCOc1cc(/C=C/C(=O)Nc2ccc(C(=O)NCCN(CC)CC)cc2)ccc1OCC(C)C	/	/	-70*	?	13µM*
Cc1c(OCC(=O)NCC(O)c2ccccc2)ccc2c(-c3ccccc3)cc(=O)oc12 (stereo not drawn)	i	-2%	-63*	-10%	-31%
COc1cc(C2C(C#N)=C(N)N(Nc3ccccc3)C3=C2C(=O)CC(C)(C)C3)ccc1OCc1cccc(F)c1 (stereo not drawn)	i	-4%	-52*	?	1%
C#CCN(C[C@@H]1[C@@H](OC(=O)NCc2ccccc2F)[C@@H](OC(=O)NCc2ccccc2F)Cn2c(=O)n(CCCCCC)c(=O)n21)S(=O)(=O)c1ccc(C)cc1	?	2%	?	-15%	-16%
Cc1ccc2oc(-c3ccc(C)c(NC(=O)COc4ccc(Cl)cc4C)c3)nc2c1	/	/	/	27%	-18%
COc1cc(Br)cc(/C=N/NC(=O)Cc2ccc(C(F)(F)F)cc2[N+](=O)[O-])c1O	i	?	76	10µM*	16µM*
CCCCOc1ccc(-c2csc(N)n2)cc1[N+](=O)[O-]	i	125%	-50*	?	-36%
Cc1cccc(C)c1NC(=O)Nc1nc(C(N)c2ccccc2Cl)cs1 (stereo not drawn)	?	-2%	-19	-5%	-7%
CS(=O)(=O)Cc1ccc(C(=O)N2CCCC2c2cccs2)cc1 (stereo not drawn)	i	-3%	11	-5%	5%
Cc1nc(Nc2ccc3c(c2)OCCO3)c2oc3ccccc3c2n1	?	0%	-84*	5%	-28%
CCn1cc([N+](=O)[O-])c(C(=O)N2N=C(c3cccc4ccccc34)CC2c2ccccc2O)n1 (stereo not drawn)	?	?	?	13µM*	-55%
CC(=O)O[C@H]1CC[C@@]2(C)C(=CC[C@@H]3[C@@H]2CC[C@]2(C)C(C(C)=O)=CC[C@@H]32)C1	i	3%	/	/	/
O=C(NC(Cc1c[nH]c2ccccc12)C(=O)N/N=C/c1ccc(Cl)cc1)c1cccs1 (stereo not drawn)	?	-30%	-66*	?	5%
Cc1ccc(-n2ncc3c(N4CCN(c5ccccc5)CC4)ncnc32)c(C)c1	i	0%	-69*	-6%	-39%
CCN1CCC(N(Cc2cccc(OC)c2)C(=O)Nc2cccc(C(F)(F)F)c2)CC1	?	-39%	/	?	7.1µM*
Cc1ccc(NC(=O)CSc2nnc(-c3ccccc3)n2C)cc1	/	/	/	-6%	2%
CS(=O)(=O)c1ccc(-c2sc3ccccc3c2C#CCCO)cc1	?	?	-18	11µM*	-33%
O=C(CN1C(=O)c2ccccc2S1(=O)=O)c1ccccc1F	i	7.9µM*	28	-13%	5%
CCN(CC)S(=O)(=O)c1cccc(N=Nc2sc(N)nc2C)c1	?	-18%	0	-18%	-40%
Cc1nnc(NC(=O)C2CCN(S(=O)(=O)c3cc([N+](=O)[O-])ccc3Cl)CC2)o1	?	-1%	9	-22%	-17%
Cc1ccc(C)c(NC(=O)CSc2nncn3c2cc2sccc23)c1	/	/	/	-1%	-19%
COc1ccccc1CNC(=O)CSc1ccc(-c2sc(-c3ccccc3)nc2C)nn1	/	/	/	?	-1%
